Results on 17 sequences are retold here after the OligoGym collection.
Note: reference of the scale not given here.

In the first test the target is ZSCAN21. The test is described as follows: pooled miR-30 sensor sort-seq; sequence = guide strand. The conditions noted are these: shRNA.
The sequence TTAACTAGACTGGATACACGTC showed a sensor-assay potency score (higher = more potent) of -0.514.
Still for that read-out and setting: the result for TAGACTGGATACACGTCTGTTT reads -0.362.
Still for that read-out and setting: in the case of TAAAACAACGACAACAACAGGA it was 0.555.
Same read-out and setting: the result for ATATATAACGTCTCTCTCCTGG reads 0.19; that for TTTAAGAAGGTCTGAGCTCTGC, 0.0311.

The target of the next test is ZSCAN2. The test is described as above. The settings on record: shRNA.
As for TTGAGGAGGTTGGAGCTCCAGC, the sensor-assay potency score (higher = more potent) is -0.932.
Regarding TAAAGCTTTTTCCACATTCATC, the sensor-assay potency score (higher = more potent) was -1.45.
On the same count and under the same terms, the result for TACAGCACTGTCCTGAAGGGTC reads -0.556; that for TTGTAACTAAAGCTTTCGCCGC, -0.979.
Still for that read-out and setting: the result for TTGTAGTATTTCTCTCCTGTGT reads -0.38; that for TATCTCAAAATCACTGTCCTGA, 0.962; that for TTCACTGTCCTGAAGGGTCTGG, 0.109.
The same measure, in the same setting: the result for TTAGATTGGAGTTGTAACTAAA reads -0.577; that for TTTCCGAGAATATCTTACGTGA, -0.583.
As for TTCATTCTCAAACATGTCTTGA, the sensor-assay potency score (higher = more potent) is -0.592.
The sequence TAAAATTTGAACCATCACTAAA displayed a sensor-assay potency score (higher = more potent) of -1.38.
Same read-out and setting: in the case of TAGTATACAAAAGCTACCCGAC it was -0.627.
